According to the OligoGym collection:

The sequences below were run against ABHD14A (assay: pooled miR-30 sensor sort-seq; sequence = guide strand). Settings: shRNA.
Note: reference of the scale not given here.

| Sequence | sensor-assay potency score (higher = more potent) |
| --- | --- |
| TAAGGGTTGGAGTCTTCACAGC | -1.08 |
| TGAGTGGGAGCACCTCGCGGTA | -1.68 |
| TTGAGTGGGAGCACCTCGCGGT | 0.0609 |
| TAGCTTCACCACAGAGTGGTTG | -1.24 |
| TCGAGCCAGGATGTGGTCCAGC | -1.4 |
| TGCATTGCGTAGCTTCACCACA | -1.6 |
| TCCATGAAGCAGCACCACCTCC | -1.75 |
| TCTGTGACAGTAGCTGCAGTGT | -1.16 |
| ATGGCCTGCATTGCGTAGCTTC | -1.76 |
| TTGCGTAGCTTCACCACAGAGT | 0.297 |
| GAGGTCTGTACCACAGTCGGGC | -1.45 |

What follows are sequences tested against ABHD14B in the same assay as above. Settings: shRNA.

| Sequence | sensor-assay potency score (higher = more potent) |
| --- | --- |
| CTGGTCTCCATATACAATCAGA | -2.16 |
| TGCTTCAGGTGCTCAAAGCTGG | -0.768 |
| AAAGCTGGTCTGACCCATGGGG | -0.273 |
| TTCAGGTGCTCAAAGCTGGTCT | -0.558 |
| TTGATTTTGTCAGTGCAGATGG | -0.728 |
| ATAGTTGGCAGCATTGATTTTG | -0.758 |
| TCCATATACAATCAGAGCTGGA | -1.62 |
| TGGTTTGTCCAGGTAACAGGGG | -0.958 |
| TTTGTCCAGGTAACAGGGGTGC | -1.14 |
| TGGACTGATCACAACCGGGGGG | -0.281 |
| TAGTTGGCAGCATTGATTTTGT | -0.754 |
| TTCTGCCAGGTCTCGGAGGAGA | -1.13 |
